Bioassay records as filed in PubChem.
This is a sample that favours compounds with a hit; in the whole collection about 32% have one here.
PostGolgi ctrl: growth inhibition of yeast control strain, primary screen, counter-screen for post-Golgi transport modulator project; inhibition, % at 10 µM; hit rate 5% among 98,000; efflux-deficient yeast background strain, growth absorbance A615, 16 h
CYP2C9 inh: blockers of cytochrome P450 2C9 activity – biochemical, luminescence, ADME assay, primary screen | P11712 | inhibition, % at 5 µM | hit rate 20% among 96,000 | CYP2C9 Supersomes, luciferin-H conversion;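 active = blocking of liver enzyme CYP2C9 beyond about 50% at 5 µM, limit read from the data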
Target sequence (P11712 whole entry, looked up): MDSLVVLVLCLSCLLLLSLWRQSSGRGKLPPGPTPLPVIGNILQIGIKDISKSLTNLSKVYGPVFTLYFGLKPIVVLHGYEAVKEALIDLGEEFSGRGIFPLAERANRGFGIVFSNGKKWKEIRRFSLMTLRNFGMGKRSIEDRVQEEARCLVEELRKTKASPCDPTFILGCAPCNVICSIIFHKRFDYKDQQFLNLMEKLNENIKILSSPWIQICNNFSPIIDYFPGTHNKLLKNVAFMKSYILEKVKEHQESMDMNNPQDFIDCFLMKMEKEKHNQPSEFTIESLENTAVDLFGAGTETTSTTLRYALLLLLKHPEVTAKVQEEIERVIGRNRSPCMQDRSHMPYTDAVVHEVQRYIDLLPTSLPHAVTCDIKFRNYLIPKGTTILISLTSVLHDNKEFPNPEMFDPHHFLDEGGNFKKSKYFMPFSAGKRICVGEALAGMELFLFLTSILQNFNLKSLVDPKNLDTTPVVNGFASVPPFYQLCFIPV
CYP2C19 inhib: blockers of cytochrome P450 2C19 activity – biochemical, luminescence, ADME assay, primary screen | CYP2C19 Supersomes, luciferin-H EGE luminescence, 30 min | inhibition, % at 5 µM | P33261 | hit rate 21% among 96,000 | AID 778, 2007;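 active = CYP2C19 inhibition above a set limit at 5 µM in the primary screen, cut at about 50% in these data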
CYP2C19 act: human CYP2C19 activators, primary screen, biochemical, luminescence; Cytochrome P450 2C19 (Homo sapiens), P33261; recombinant CYP2C19, luciferin-H EGE luminescence; active compounds read high; 0 = fully inhibited enzyme, 1 = untreated enzyme; activation factor at 5 µM; 96,000 tested, under 10 active;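 active = activation factor of at least 2 at 5 µM in the primary screen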
PostGolgi yeast: phenotypic screen on post-Golgi transport, primary screen; post-Golgi transport phenotypic cell assay; AID 739, 2007; hit rate 0.9% among 98,000; inhibition, % at 10 µM;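 also: yeast cells grown in 1536-well plates; yeast grown about 18 h at 30C before absorbance read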
CYP2C9 act: human CYP2C9 activators, primary screen, biochemical, luminescence. hit rate 1.4% among 96,000. activation factor at 5 µM. recombinant CYP2C9, luciferin-H conversion; active compounds read high; factor 1 = untreated enzyme, 0 = blocked;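 active = activation factor of 2 or more for CYP2C9 at a 5 µM dose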
A number is an active result; 0 = inactive; - = no result given. Rule as the data show it, unless noted: active = inhibition above about 30%; inactive = the rest.

SMILES	PostGolgi ctrl	CYP2C9 inh	CYP2C19 inhib	CYP2C19 act	PostGolgi yeast	CYP2C9 act
CCC(C)NC(=O)CSc1nnc(-c2ccoc2C)n1CC1CCCO1 (stereo not given)	0	0	0	0	0	0
CCn1c(SCc2cccnc2)nc2c1c(=O)n(C)c(=O)n2C	0	0	0	0	0	0
CCOC(=O)C1=C(C)N(C2CCCCC2)C(=O)C1	0	0	94.0	0	0	0
Cc1nn(-c2ccccc2)c2sc(C(=O)N(CC(=O)NC(C)(C)C)Cc3ccco3)cc12	0	56	0	0	0	0
COc1ccc(C(=O)NCCSCc2ccc(C)cc2)cc1	0	53.3	55.2	0	0	0
N#Cc1nc(COc2ccccc2F)oc1NCc1ccc(F)cc1	0	72.0	55.0	0	0	0
CC(Sc1nnc(-c2ccc(Cl)cc2Cl)n1Cc1ccccc1)C(=O)Nc1nccs1 (stereo not given)	0	54	0	0	0	0
CCCCOc1ccc(-c2nnn(CC(=O)Nc3ncc(CC(=O)OCC)s3)n2)cc1	0	76	0	0	0	0
CN(C)S(=O)(=O)c1ccc(N2CCN(S(=O)(=O)c3ccc(F)cc3)CC2)c(Cl)c1	0	0	0	0	0	0
CC(CC(=O)Nc1cc([N+](=O)[O-])ccc1Cl)c1ccccc1 (stereo not given)	0	0	51.4	0	0	0
CCN1CCN(Cc2nc3c(c(=O)n(C)c(=O)n3C)n2CCCc2ccccc2)CC1	-	0	0	0	-	0
CCOc1ccc(-n2c(C)nnc2SCC(=O)N(CC)CC)cc1	0	0	0	0	0	0
COc1ccc(/C=N/OCc2nc3c4c(ncn3n2)Oc2ccc3ccccc3c2C4c2ccccc2)cc1 (stereo not given)	0	0	69	0	0	0
CCCCNC(=O)c1cn(-c2ccc(OCC)cc2)c(=O)c2cc(OC)c(OC)cc12	0	0	0	0	0	0
COc1ccc(N2CCN(C(=O)CCCSc3nc4ccccc4[nH]3)CC2)cc1	0	0	0	0	0	0
COc1cc(C2C(C#N)=C(N)OC3=C2C(=O)CC(C)(C)C3)c([N+](=O)[O-])cc1OC (stereo not given)	0	0	0	0	0	0
CC1(C)CC(O)(CNCc2ccc3c(c2)OCO3)CCO1 (stereo not given)	0	0	0	0	0	0
Cn1cccc1C(=O)N1CCN(c2cccc(C(F)(F)F)c2)CC1	0	0	76	0	0	0
CC1=C(C(=O)OCC(C)C)C23C(=O)c4ccccc4C2(O1)OC(N)=C3C#N (stereo not given)	0	68	86	0	0	0
COC(=O)c1ccccc1NC(=O)c1ccc(COc2cccc3ccccc23)o1	0	57.7	0	0	0	0
O=C(COc1cccc(Oc2ccccc2)c1)Nc1ncccn1	0	0	0	0	0	0
CCOC(=O)C1=C(CNCCc2ccc(Cl)cc2)NC(=O)NC1c1ccc2c(c1)OCO2 (stereo not given)	0	88.7	86.0	0	0	0
Clc1ccc(COc2ccccn2)c(Cl)c1	0	0	87	0	0	0
CN(C)CCCNc1oc(-c2ccc(Cl)cc2)nc1C#N	0	-	-	-	0	-
CN(CC(=O)Nc1cccnc1)S(=O)(=O)c1cc(Cl)ccc1Cl	0	0	80.1	0	0	0
SMILES	PostGolgi ctrl	CYP2C9 inh	CYP2C19 inhib	CYP2C19 act	PostGolgi yeast	CYP2C9 act
CCOc1ccc(-c2nc(CSCC(=O)N3CCN(c4cccc(OC)c4)CC3)c(C)o2)cc1	0	94	83	0	0	0
COc1ccccc1NC(=O)NC1(C(=O)N2CCC(O)CC2)CCCCC1	0	0	0	0	0	0
COc1cc(NC(=O)CN(c2ccc(C)cc2)S(=O)(=O)c2c(C)nn(C)c2C)cc(OC)c1	0	54	66	0	0	0
O=C(CN1CCC(C(=O)c2ccc3c(c2)OCCO3)CC1)NC1CCCC1	0	0	84	0	0	0
COc1ccc(OC)c(C(=O)COC(=O)C2CC3CCCC(C2)C3=O)c1 (stereo not given)	0	0	50	0	0	0
CC(=O)NCCOc1nc(N(C)C)nc(N(C)C)n1	0	0	0	0	0	0
O=C1C2C3c4ccccc4C(c4ccccc43)C2C(=O)N1Cc1ccco1 (stereo not given)	-	0	0	0	-	0
Cc1ccc(NC(=O)CC2S/C(=N/c3nccs3)N(C)C2=O)c(C)c1 (stereo not given)	32	98	96	0	0	0
Cn1nnnc1Sc1ncnc2scc(-c3ccccc3)c12	0	66	0	0	0	0
N=c1oc2ccccc2cc1-c1nc2ccccc2c(=O)[nH]1	0	0	0	0	0	0
O=C(NCc1cccs1)C1CCCN(S(=O)(=O)c2cccs2)C1 (stereo not given)	0	72.4	0	0	0	0
Cc1ccc(S(=O)(=O)NC2CCC(C(=O)O)CC2)cc1 (stereo not given)	0	0	0	0	0	0
Cc1ccc(C(=O)OCC(=O)Nc2ccc3c(c2)OCO3)cc1S(=O)(=O)N1CCOCC1	0	51	0	0	0	0
O=C(CSc1nc2ccccc2c(=O)n1C1CC1)NCc1ccccc1	36	0	0	0	0	0
CCCc1cc(C(=O)N(C2CCCCC2)C2CCCCC2)no1	0	81	64	0	0	0
O=S(=O)(Nc1nc2c(s1)CCCC2)c1ccc(F)cc1	0	0	0	0	0	0
O=C(O/N=C/C1=C(Cl)c2ccccc2CC1)c1ccc(F)cc1	0	0	0	0	0	0
O=C(NC(C(=O)c1ccccc1)N1CCCCC1)c1ccccc1 (stereo not given)	0	99	77	0	38	0
CNc1oc(Cc2cccc3ccccc23)nc1C#N	0	0	95.7	0	0	0
Cc1cccc(/C=N/NC(=O)C(C)Nc2cccc3ccccc23)n1 (stereo not given)	0	0	71	0	0	0
O=C(NCCc1ccccc1)C(=O)N/N=C/c1ccccc1C(F)(F)F	0	0	0	0	0	0
CCC(c1nnnn1C1CCCC1)N1CCN(c2ccccc2F)CC1 (stereo not given)	0	56	0	0	0	0
CC(=O)NCCN1C(=O)C2C3c4ccccc4C(c4ccccc43)C2C1=O (stereo not given)	0	0	0	0	0	0
Cc1ccc(C(=O)NCCSC2CCCCC2)cc1S(=O)(=O)Nc1ccccc1	0	0	0	0	0	0
O=C(NCCCN1CCCC1=O)c1cccc(N2CCCC2=O)c1	0	0	0	0	0	0
CCOC(=O)c1cccc(NC(=O)CN(c2ccc(OC)cc2)S(=O)(=O)c2c(C)noc2C)c1	0	94.5	77.2	0	0	0
COc1ccc(C(=O)NCCNC(=O)c2cc(OCC(F)(F)F)ccc2OCC(F)(F)F)cc1	0	0	0	0	0	0
O=C(CSc1nncs1)NCc1ccc2c(c1)OCO2	-	0	59	0	-	0
Cc1ccc(S(=O)(=O)NC2=C(N3CCN(Cc4ccccc4)CC3)C(=O)c3ccccc3C2=O)cc1	45.7	63.1	0	0	0	0
